Structures are written as SMILES. Activity calls are given as the source filed them.

This passage reports composite z-score and z-score results from PubChem BioAssay.

Experiment [1] can be described thus: binders of probe aFSTL3 on microarray, primary screen, stem cell growth factor project, biochemical, small-molecule microarray, fluorescence 635/667 (AID 1064).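 Note: measures binding of the biotinylated anti-FSTL3 antibody to printed compounds.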 The settings on record: higher = more signal.
Experiment [2] is described as follows: binders from COS7 lysate, DM2A8 probe, primary screen, torsin A project, cell lysate, small-molecule microarray, fluorescence 635/667 (AID 1065). As to conditions: higher = more signal, COS7 lysate expressing mutant human TOR1A.
Experiment [3] can be described thus: binders of probe aFGF2 on microarray, primary screen, stem cell growth factor project, biochemical, small-molecule microarray, fluorescence 635/667 (AID 1067).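 Note: measures binding of biotinylated aFGF2 protein to printed compounds on slides; z-score merges feature fluorescence and signal-to-noise across triplicate slides.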 As to conditions: higher = more signal.
Experiment [4] is described as follows: binders of probe aFGF10 on microarray, primary screen, stem cell growth factor project, biochemical, small-molecule microarray, fluorescence 635/667 (AID 1071).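 Note: score merges 667 nm spot intensity and signal to noise from triplicate slides.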 The settings on record: higher = more signal.
In experiment [5] the target is Neurogenic locus notch homolog protein 2 (Homo sapiens) (UniProt Q04721). As to the kind of experiment: Notch2 binders on small-molecule microarrays, primary screen, biochemical, small-molecule microarray, 635 nm fluorescence, stem cell growth factors (AID 1073). The settings on record: Notch2 binding, higher = more signal.
Experiment [6] concerns the target Pro-neuregulin-1, membrane-bound isoform (Homo sapiens) (UniProt Q02297). The experiment in a line: NRG1 binders on small-molecule microarrays, primary screen, psychiatric disease protein project, biochemical, small-molecule microarray, fluorescence 635/667 (AID 1075).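 Note: score combines 667 nm spot fluorescence with signal to noise.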 As to conditions: NRG1 binding, 635 nm fluorescence, higher = more signal.
The test system of experiment [7] is Neuregulin-1 EGF-like domain. As to the kind of experiment: binders of neuregulin-1 EGF-like domain, primary screen, biochemical, small-molecule microarray, 635 nm fluorescence (AID 1081).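 Note: binding of the protein to compounds printed on small-molecule microarray slides.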 The settings on record: small-molecule microarray binding, higher = more signal.
Experiment [8] can be described thus: FRG1 promoter luciferase signal modulators, primary screen, FRG1 inhibition for FSHD, cell-based, C2C12 myotubes, firefly/Renilla luciferase, luminescence (AID 1084). The settings on record: higher = more signal, called active from +8 up or from −8 down.
Experiment [9] in a line: binders of probe aFST on microarray, primary screen, stem cell growth factor project, biochemical, small-molecule microarray, fluorescence 635/667 (AID 1086).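 Note: score merges 667 nm fluorescence with signal-to-noise of each printed compound spot.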 As to conditions: higher = more signal.
Experiment [10] is described as follows: binders of probe aHhip on microarray, primary screen, stem cell growth factor project, biochemical, small-molecule microarray, fluorescence 635/667 (AID 1087).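 Note: score merges spot fluorescence at 667nm with spot signal to noise ratio.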 The settings on record: higher = more signal.
The test system of experiment [11] is PRMT1 (protein arginine N-methyltransferase 1). The experiment in a line: PRMT1 binders on small-molecule microarrays, primary screen, biochemical, small-molecule microarray, 635 nm fluorescence (AID 1088).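 Note: binding of Prmt1 protein to compounds spotted on small-molecule microarray slides.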 The settings on record: small-molecule microarray binding, higher = more signal.
Experiment [12] in a line: yeast growth modulation, basal conditions, primary screen, YJM789 clinical isolate, OD600, 24 h (AID 1089).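 Note: growth of clinical yeast isolate S. cerevisiae YJM 789 seeded 1000 cells per well; test concentration not given here.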 The settings on record: S. cerevisiae YJM789 growth, higher = more signal, called active from +8 up or from −8 down.
Experiment [13] in a line: fission yeast growth modulation, primary screen, strain 972, OD600, 24 h, no modulator (AID 1090).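 Note: basal condition with compound alone and no growth modifier present; test concentration not given here.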 The settings on record: S. pombe 972 growth, higher = more signal, called active from +8 up or from −8 down.
The nature of experiment [14]: S. cerevisiae growth modulation with rapamycin, primary screen, strain BY4716, OD600, 96 h (AID 1091). Note: test concentration not given here. As to conditions: higher = more signal, called active from +8 up or from −8 down.
For experiment [15], the target named is Torsin-1A-interacting protein 2 (Homo sapiens) (UniProt Q8NFQ8). As to the kind of experiment: LULL1 binders on small-molecule microarray, primary screen, cell lysate, human LULL1 lysate, 635/667 nm fluorescence (AID 1092).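 Note: score merges per-feature 667 nm fluorescence with signal-to-noise.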 The settings on record: hLULL1 lysate binding, 635 nm fluorescence, higher = more signal.
Experiment [16] can be described thus: E. coli growth modulation, two-sided OD650, primary screen, E. coli filamentation project, strain DRC41, 24 h (AID 1093).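 Note: MC1000 strain lacking acrAB efflux and sulA so SOS filamentation is blocked; test concentration not given here.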 As to conditions: OD650, 24 h, higher = more signal, called active from +8 up or from −8 down.
Experiment [17] is described as follows: small-molecule microarray binders of probe aLefty2, primary screen, biochemical, biotinylated probe, 635/667 nm fluorescence (AID 1094).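 Note: score merges spot fluorescence near 667 nm with spot signal-to-noise ratio.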 As to conditions: higher = more signal.
Experiment [18] deals with Noggin (protein binding on small-molecule microarray). As to the kind of experiment: Noggin binders on small-molecule microarray, primary screen, biochemical, 635/667 nm fluorescence (AID 1095).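 Note: score merges 667 nm feature fluorescence with signal to noise over triplicate slides.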 As to conditions: 635 nm fluorescence, higher = more signal.
Experiment [19] deals with Neurogenic locus notch homolog protein 3 (Homo sapiens) (UniProt Q9UM47). As to the kind of experiment: NOTCH3 binders on small-molecule microarray, primary screen, biochemical, 635/667 nm fluorescence (AID 1096). The settings on record: NOTCH3 binding, 635 nm fluorescence, higher = more signal.
The nature of experiment [20]: small-molecule microarray binders of probe aEGFR, primary screen, biochemical, biotinylated probe, 635/667 nm fluorescence (AID 1097).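 Note: probe is a biotinylated anti-EGFR antibody binding compounds printed on slides; score combines fluorescence near 667 nm and signal to noise of each spot.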 As to conditions: higher = more signal.

Neurogenic locus notch homolog protein 2 (Homo sapiens), sequence (Q04721 whole entry, looked up, canonical isoform): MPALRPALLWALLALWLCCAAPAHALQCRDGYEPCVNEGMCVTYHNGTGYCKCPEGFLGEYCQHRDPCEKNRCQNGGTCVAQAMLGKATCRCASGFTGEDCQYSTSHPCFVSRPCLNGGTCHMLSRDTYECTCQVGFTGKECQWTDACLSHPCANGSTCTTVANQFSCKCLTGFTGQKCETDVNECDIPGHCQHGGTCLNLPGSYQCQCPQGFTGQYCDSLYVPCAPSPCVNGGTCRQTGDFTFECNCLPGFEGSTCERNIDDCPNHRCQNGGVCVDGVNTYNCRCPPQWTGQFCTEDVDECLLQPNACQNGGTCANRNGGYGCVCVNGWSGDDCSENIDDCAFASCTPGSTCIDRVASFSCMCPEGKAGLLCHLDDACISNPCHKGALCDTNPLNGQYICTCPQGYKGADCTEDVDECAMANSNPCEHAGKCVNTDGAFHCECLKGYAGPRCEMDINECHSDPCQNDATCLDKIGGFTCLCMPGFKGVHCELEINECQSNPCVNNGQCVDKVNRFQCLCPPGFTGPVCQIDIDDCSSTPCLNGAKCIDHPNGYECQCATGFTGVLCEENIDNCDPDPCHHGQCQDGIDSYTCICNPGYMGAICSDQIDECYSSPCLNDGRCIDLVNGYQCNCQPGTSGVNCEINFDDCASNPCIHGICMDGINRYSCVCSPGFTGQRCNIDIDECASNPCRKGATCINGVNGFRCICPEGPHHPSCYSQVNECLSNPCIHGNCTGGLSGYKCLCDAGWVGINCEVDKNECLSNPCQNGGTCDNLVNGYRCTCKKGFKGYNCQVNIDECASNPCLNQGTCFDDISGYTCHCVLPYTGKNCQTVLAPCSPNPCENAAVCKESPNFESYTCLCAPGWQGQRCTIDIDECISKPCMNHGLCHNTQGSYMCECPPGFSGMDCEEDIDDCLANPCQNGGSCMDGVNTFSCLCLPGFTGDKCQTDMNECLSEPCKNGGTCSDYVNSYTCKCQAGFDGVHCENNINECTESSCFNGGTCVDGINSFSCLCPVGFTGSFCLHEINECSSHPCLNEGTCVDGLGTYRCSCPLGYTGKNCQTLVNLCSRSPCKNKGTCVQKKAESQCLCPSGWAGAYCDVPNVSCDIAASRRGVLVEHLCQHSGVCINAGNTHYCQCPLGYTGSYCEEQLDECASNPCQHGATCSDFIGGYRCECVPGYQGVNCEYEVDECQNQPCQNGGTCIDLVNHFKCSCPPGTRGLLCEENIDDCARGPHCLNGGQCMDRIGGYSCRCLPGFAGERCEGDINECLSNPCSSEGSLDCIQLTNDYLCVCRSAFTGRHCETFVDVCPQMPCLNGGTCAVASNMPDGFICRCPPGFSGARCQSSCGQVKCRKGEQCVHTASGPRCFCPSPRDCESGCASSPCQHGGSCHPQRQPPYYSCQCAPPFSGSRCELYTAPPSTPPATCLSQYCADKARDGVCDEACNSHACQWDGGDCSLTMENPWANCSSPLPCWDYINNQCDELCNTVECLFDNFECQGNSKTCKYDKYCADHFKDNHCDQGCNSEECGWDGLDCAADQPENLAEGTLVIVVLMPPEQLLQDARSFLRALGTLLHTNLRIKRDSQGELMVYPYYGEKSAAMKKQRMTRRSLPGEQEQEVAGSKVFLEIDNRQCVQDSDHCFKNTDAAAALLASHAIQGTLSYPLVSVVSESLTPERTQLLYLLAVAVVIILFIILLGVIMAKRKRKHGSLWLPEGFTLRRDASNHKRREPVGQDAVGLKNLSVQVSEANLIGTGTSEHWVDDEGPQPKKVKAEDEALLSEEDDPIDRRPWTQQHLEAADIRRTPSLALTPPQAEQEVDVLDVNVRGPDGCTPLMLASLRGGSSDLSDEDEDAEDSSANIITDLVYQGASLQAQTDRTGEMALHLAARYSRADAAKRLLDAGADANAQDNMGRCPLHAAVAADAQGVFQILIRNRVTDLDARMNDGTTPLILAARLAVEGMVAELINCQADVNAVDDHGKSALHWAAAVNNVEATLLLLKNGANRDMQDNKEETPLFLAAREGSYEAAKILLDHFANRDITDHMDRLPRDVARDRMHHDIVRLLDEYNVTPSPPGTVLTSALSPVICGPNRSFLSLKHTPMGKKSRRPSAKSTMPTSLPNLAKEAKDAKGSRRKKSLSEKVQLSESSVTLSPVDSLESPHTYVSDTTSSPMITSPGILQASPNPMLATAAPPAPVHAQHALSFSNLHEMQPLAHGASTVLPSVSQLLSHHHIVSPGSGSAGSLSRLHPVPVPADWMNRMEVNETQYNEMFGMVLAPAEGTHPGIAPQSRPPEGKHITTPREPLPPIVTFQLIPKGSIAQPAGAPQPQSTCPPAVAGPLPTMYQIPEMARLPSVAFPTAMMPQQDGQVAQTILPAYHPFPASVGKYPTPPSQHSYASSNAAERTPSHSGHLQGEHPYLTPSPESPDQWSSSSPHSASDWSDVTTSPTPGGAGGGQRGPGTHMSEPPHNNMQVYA
Pro-neuregulin-1, membrane-bound isoform (Homo sapiens), sequence (Q02297 whole entry, looked up, the tested form may be a part, canonical isoform): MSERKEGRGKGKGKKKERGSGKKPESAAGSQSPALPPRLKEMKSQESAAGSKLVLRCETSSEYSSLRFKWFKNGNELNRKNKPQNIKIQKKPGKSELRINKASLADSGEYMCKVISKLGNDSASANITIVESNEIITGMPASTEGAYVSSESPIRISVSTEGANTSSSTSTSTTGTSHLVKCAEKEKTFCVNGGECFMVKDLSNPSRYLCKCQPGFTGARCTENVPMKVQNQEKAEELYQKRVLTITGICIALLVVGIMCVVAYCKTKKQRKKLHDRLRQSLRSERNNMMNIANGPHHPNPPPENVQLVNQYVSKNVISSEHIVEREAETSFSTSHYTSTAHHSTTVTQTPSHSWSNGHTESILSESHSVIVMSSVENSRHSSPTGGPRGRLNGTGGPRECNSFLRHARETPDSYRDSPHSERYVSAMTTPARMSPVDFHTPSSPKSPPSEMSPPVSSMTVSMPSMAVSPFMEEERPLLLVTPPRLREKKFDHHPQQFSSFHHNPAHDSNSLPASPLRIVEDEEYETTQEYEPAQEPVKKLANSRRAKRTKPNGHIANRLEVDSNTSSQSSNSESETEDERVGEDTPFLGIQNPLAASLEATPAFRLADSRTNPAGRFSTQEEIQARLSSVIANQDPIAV
Torsin-1A-interacting protein 2 (Homo sapiens), sequence (Q8NFQ8 whole entry, looked up): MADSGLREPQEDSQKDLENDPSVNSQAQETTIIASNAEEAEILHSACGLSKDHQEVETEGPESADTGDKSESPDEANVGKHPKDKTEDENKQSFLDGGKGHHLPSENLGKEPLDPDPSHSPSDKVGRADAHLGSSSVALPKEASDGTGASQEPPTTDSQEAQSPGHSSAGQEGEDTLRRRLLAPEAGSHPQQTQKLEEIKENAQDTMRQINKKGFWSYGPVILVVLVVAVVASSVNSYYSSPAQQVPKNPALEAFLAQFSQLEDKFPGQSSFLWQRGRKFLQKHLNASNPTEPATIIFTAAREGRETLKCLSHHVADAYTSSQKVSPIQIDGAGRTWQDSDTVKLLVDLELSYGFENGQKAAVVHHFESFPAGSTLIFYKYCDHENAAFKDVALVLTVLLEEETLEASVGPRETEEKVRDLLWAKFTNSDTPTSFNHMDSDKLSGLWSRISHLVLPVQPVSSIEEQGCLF

With `N#Cc1ccc(NN2C(C(O)c3ccccc3)C=CC3C(=O)N(c4ccccc4)C(=O)C32)cc1` (stereo not given), the composite z-score was 0.0243 in experiment [1]; -0.0347 in [2]; 0.111 in [3]; 0.379 in experiment [4]; 0.639 in [5]; 1.15 in experiment [6]. In addition, the composite z-score in experiment [7] was 1.09; in [9], 0.64; in experiment [10], -0.151; in experiment [11], -0.827; in [15], 3.29; in [17] it was 0.228. The values for the composite z-score in experiment [18], in [19] and in [20] were -0.229, 0.552 and -0.0531, respectively. The z-score in experiment [8] was 0.474 (inactive); in experiment [12] it was -0.541 (inactive); in experiment [13], 0.836 (inactive); in experiment [14] it was 1.77 (inactive); in experiment [16], -0.676 (inactive).

For the molecule `COCCOC(=O)N1C(=O)[C@@]2(c3cc(C#CCC(C(=O)OC)C(=O)OC)ccc31)[C@H](C(=O)N1CCCCCCC1)[C@H]1C(=O)O[C@H](c3ccccc3)[C@H](c3ccccc3)N1[C@@H]2c1ccc(O)cc1`, the composite z-score in [1] turned out to be 2.64; in experiment [2], 0.745; in experiment [3], 0.146; in experiment [4] it was 0.344; in [5], 1.26; in experiment [6], 1.33. For the same molecule, the composite z-score amounted to 1.25 in [7]; 2.37 in [9]; 0.801 in experiment [10]; 1.49 in experiment [11]; 3.19 in experiment [15]; 1.06 in experiment [17]. The composite z-score in experiment [18] turned out to be 1.37; in experiment [19] it was 1.07; in experiment [20], 0.456. The z-score in [8] was 0.741 (inactive); in experiment [12] it was 0.405 (inactive); in experiment [13] it was -0.866 (inactive); in experiment [14], 1.15 (inactive); in experiment [16] it was 1.04 (inactive).

As to `CCCN1C(=O)[C@@H]2Cc3c([nH]c4ccccc34)[C@@H](c3cccc(O)c3)N2C1=O`, the composite z-score in experiment [1] was -0.588; in [2] it was 0.247; in [3] it was -0.113; in [4], 0.428; in [5] it was 0.59; in [6] it was 0.263. Further, the composite z-score in experiment [7] is 0.12; in experiment [9], -0.0001; in experiment [10] it was -0.0994; in experiment [11], 0.213; in [15], 0.379; in experiment [17], -0.0823. The composite z-score in [18] was 0.287; in [19], 0.423; in experiment [20], -0.0424. Also, the z-score is 0.85 (inactive) in experiment [8]; -0.521 (inactive) in [12]; -0.132 (inactive) in [13]; 0.385 (inactive) in [14]; 0.317 (inactive) in experiment [16].

Take `CC(=O)NCCCC[C@@H]1NC(=O)[C@H]2C[C@@H](C(=O)NCCCCCN)[C@@H](c3cccc(OCCO)c3)N2C1=O`: the composite z-score in experiment [1] is -0.0485; in [2], 0.107; in [3], 0.0661; in experiment [4] it was 0.792; in experiment [5] it was 0.831; in [6], 1.09. For the same molecule, the composite z-score was 0.581 in [7]; 0.547 in experiment [9]; 0.758 in [10]; 0.907 in experiment [11]; 2.23 in experiment [15]; -0.097 in experiment [17]. The composite z-score was 0.559 in experiment [18], 0.275 in experiment [19] and -0.0155 in [20]. In addition, the z-score in experiment [8] is -0.549 (inactive); in experiment [12] it was -1.51 (inactive); in [13], -0.0234 (inactive); in [14], -0.883 (inactive); in experiment [16], 1.56 (inactive).

On to `CC(C)NC(=O)[C@@H]1c2ccccc2C(=O)N(Cc2cc(C(F)(F)F)cc(C(F)(F)F)c2)[C@H]1c1ccc(CO)cc1`, for which the composite z-score in [1] was 0.27; in experiment [2] it was 0.255; in experiment [3] it was 0.0032; in experiment [4], -0.0264; in experiment [5], 0.805; in experiment [6], 0.104. Besides, the composite z-score in experiment [7] was 0.663; in experiment [9] it was 0.619; in experiment [10], 0.0596; in [11], 1.46; in experiment [15], 2.4; in experiment [17], -0.0107. The figures for the composite z-score in [18], in experiment [19] and in experiment [20] were 0.598, 1.04 and -0.0248, respectively. Besides, the z-score in experiment [8] is 0.306 (inactive); in experiment [12], -0.245 (inactive); in experiment [13], -0.593 (inactive); in [14], -0.517 (inactive); in experiment [16] it was -0.216 (inactive).
